Results published in PubChem BioAssay (NCATS).
Records with an inconclusive call do not appear. Active and inactive are the calls of the source. Unless noted, the call rests on the fitted dose curve; in most records, active means well fitted curve in either direction with a large enough effect (not every such curve was filed as active); inconclusive means small, poorly fitted or top-dose-only effect, or another doubt; inactive means flat fitted curve, though single readings scatter.

Columns and labels:
[1] = target: Lysosomal acid glucosylceramidase (Homo sapiens) (UniProt P04062); test: Glucocerebrosidase-p2 (AID 348; in the data active means potency below about 10 µM; further: potency means the concentration at half of the fitted maximal effect); settings: purified GBA, blue fluorogenic substrate, 40 min
In short: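 Normal human glucocerebrosidase (0.2 nM) with blue fluorogenic substrate (80 uM final) in citrate/phosphate pH 5.9 with 10mM sodium taurocholate, 0.01% tween-20; 40 min RT, NaOH/glycine stop; fluorescence Ex 365/Em 440; AC50 from a titration from 0.6 nM upwards.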

[2] = AP1 Signaling Pathway (AID 357); settings: ME-180 AP-1-bla reporter, EGF-induced, beta-lactamase ratio, 5 h; at 7.69 µM (top of the series) unless noted;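 further: ME-180 reporter cells stimulated with EGF at its EC50 level; on the % scale 0 is the no-effect control and ±100 the full control effect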
In short: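 Beta-lactamase reporter under AP-1 response element, ME-180 background. Stimulus: EC50 EGF. Compound exposure 5 h, 37 °C. Detection: CCF4, 2.5 h RT, 460/530 nm. Values: AC50 from titration.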

[3] = target: Cytochrome P450 1A2 (Homo sapiens) (UniProt P05177); test: p450-cyp1a2 (AID 410; calls by dose curve; further: potency means the concentration at half of the fitted maximal effect;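 on activity change, negative = inhibition: -100% = full effect of reference inhibitor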); settings: recombinant CYP1A2, luciferin-ME demethylation, luminescence; series mostly up to 57 µM
In short: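 20nM CYP1A2, 100uM Luciferin-ME (=Km), 100mM KPO4; cpd 10 min RT; +NADPH regen, 60 min RT; stop/detect 20 min; luminescence. Normalized to furafylline 57 uM = full inhibition.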

[4] = NFAT Signaling Pathway (AID 444); settings: Jurkat NFAT-bla M1, carbachol, beta-lactamase ratio, 5 h; at 7.69 µM (top of the series) unless noted;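 further: carbachol stimulus at about its EC50 of 1 µM final; on the % scale 0 is the no-effect control and ±100 the full control effect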
In short: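 Jurkat cells with NFAT-driven β-lactamase reporter and co-expressed M1 receptor, stimulated with carbachol (final 1 uM, ~EC50), compound titration, 5 h at 37 °C. CCF4 loaded 1 h at RT; 460/530 nm ratio gave %activity and AC50.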

[5] = Stat Signaling Pathway (AID 446); settings: ME-180 SIE beta-lactamase reporter, IL-6 stimulated, 5 h; at 7.69 µM (top of the series) unless noted;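 further: ME-180 cervical cancer cells given 40 pM IL-6 alongside compound; SIE-controlled beta-lactamase reporter measured as 460/530 nm FRET emission ratio; on the % scale 0 is the no-effect control and ±100 the full control effect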
In short: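 FRET read-out (405 nm excitation, 460/530 nm emission) of a beta-lactamase reporter under a STAT-inducible element in ME-180 cervical carcinoma cells. Cells with compound receive 40 pM IL-6 for 5 h. Values are normalised to AC90 stimulation and AC90 JAK-inhibitor controls.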

[6] = target: Glucocorticoid receptor (Homo sapiens) (UniProt P04150); test: GR-EFC Redistribution (AID 451; calls by dose curve; further: potency means the concentration at half of the fitted maximal effect); settings: CHO-K1 GR-EFC translocation, beta-gal luminescence, 2 h
In short: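 CHO-K1 cells expressing nuclear EA and GR-ED fragments of b-gal; compounds titrated up to 46 uM final, 2 h at 37 C. GR nuclear translocation read as complemented b-gal luminescence after 1 h RT detection.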

[7] = target: Mitogen-activated protein kinase 10 (Mus musculus) (UniProt Q61831); test: JNK3 AlphaScreen Assay (AID 530); settings: JNK3 lysate, c-Jun phosphorylation; series mostly up to 57.1 µM;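 further: kinase came from lysate of stimulated human HepG2 cells; signal reports phosphorylation of biotinylated GST-cJun 1-79 at Ser73 with 10 µM ATP; on the % scale 0 is the no-effect control and ±100 the full control effect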
In short: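 HepG2 lysate (IL-1b/TNFa pre-activated) + biotin-GST-cJun 1-79 + anti-pSer73 cJun; cpd titration, 15 min RT; ATP 10 uM start; Tris pH 7.6, MgCl2, DTT, vanadate; beads in EDTA buffer; AlphaScreen.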

[8] = target: 3',5'-cyclic-AMP phosphodiesterase 4B (Homo sapiens) (UniProt Q07343); test: qHTS Assay for Inhibitors of PDE-IV (AID 607; active means well fitted activation curve with a large enough effect in the main read-out, with a control signal flat, not every such curve was filed as active; further: % of control where 0% means no effect); settings: HEK293 ACTOne CNG channel cells, membrane potential fluorescence; series mostly up to 22.9 µM
In short: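 Cell-based read-out of cAMP via a modified cyclic nucleotide-gated channel and membrane potential dye (535/590 nm) in HEK293 cells expressing PDE4 endogenously. Compounds tested up to 22.9 uM final; 100 uM RO 20-1724 reference.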

[9] = target: Cytochrome P450 2C9 (Homo sapiens) (UniProt P11712); test: qHTS Assay for Inhibitors and Substrates of Cytochrome P450 2C9 (AID 883; active means well fitted curve in the direction sought with a large enough effect; an effect the other way counts as inactive or inconclusive; further: potency means the concentration at half of the fitted maximal effect; nearly all actives have a fitted effect of over 60% in size); settings: recombinant CYP2C9, luciferin-H luminescence, 60 min; series mostly up to 57.1 µM
In short: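 Human CYP2C9 (10nM) with Luciferin-H at 100uM (its KM) in 25mM KPO4; compound preincubated 10 min at 37C, then NADPH regeneration for 60 min at 37C. Luciferin read by luminescence after detection reagent; normalized to 57uM sulphaphenazole as full inhibition.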

[10] = target: Cytochrome P450 3A4 (Homo sapiens) (UniProt P08684); test: qHTS Assay for Inhibitors and Substrates of Cytochrome P450 3A4 (AID 884; active means well fitted curve in the direction sought with a large enough effect; an effect the other way counts as inactive or inconclusive; further: nearly all actives have a fitted effect of over 50% in size; further: potency means the concentration at half of the fitted maximal effect); settings: recombinant CYP3A4, Luciferin-PPXE luminescence; series mostly up to 57.1 µM
In short: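 Luminescent readout of luciferin produced by CYP3A4 (20 nM) dealkylation of Luciferin-PPXE, 25 uM (its KM). NADPH-driven reaction ran 60 min at RT after 10 min compound preincubation; data scaled to 57 uM ketoconazole as 100% inhibition.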

[11] = target: Cytochrome P450 3A4 (Homo sapiens) (UniProt P08684); test: qHTS Assay for Activators of Cytochrome P450 3A4 (AID 885; active means well fitted curve in the direction sought with a large enough effect; an effect the other way counts as inactive or inconclusive; further: nearly all actives have a fitted effect of over 65% in size; further: potency means the concentration at half of the fitted maximal effect); settings: recombinant CYP3A4, Luciferin-PPXE luminescence, 60 min; series mostly up to 57.1 µM
In short: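 Luminescent readout of luciferin formed from 25 uM Luciferin-PPXE (KM level) by 20 nM CYP3A4 in 200 mM KPO4, with 60 min NADPH-driven reaction at room temperature after 10 min compound exposure. Ketoconazole (57 uM) defined 100% inhibition.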

[12] = qHTS Assay for Lipid Storage Modulators (AID 1519; calls by dose curve); settings: Drosophila S3 cells, BODIPY lipid droplet/cell ratio, laser cytometry, cells loaded with oleic acid; for activity change, negative = inhibition: at 57.5 µM (top of the series)
In short: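 Cells seeded at 5,000 per well were treated with compounds over a concentration series and loaded with oleic acid (400 uM, as added). Lipid droplet fluorescence (488 nm excitation, 500-530 nm channel) was read by laser-scanning cytometry and normalized to 20 uM Triacsin C.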

[13] = Primary qHTS for small molecule stabilizers of the endoplasmic reticulum resident proteome: Secreted ER Calcium Modulated Protein (SERCaMP) assay (AID 1508630; active means well fitted curve in the direction sought with a large enough effect; an effect the other way counts as inactive or inconclusive; further: on the % scale 0 is the no-effect control and ±100 the full control effect); settings: SH-SY5Y GLuc-SERCaMP (Gaussia luciferase released on ER calcium loss) secretion, thapsigargin, luminescence; series mostly up to 38.4 µM
In short: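 The SH-SY5Y reporter protocol was run at 3 concentrations up to 38.3 uM (primary) or 11 concentrations (follow-up): 16 h compound, 100 nM thapsigargin for 4 h, then extracellular luciferase luminescence.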

[14] = target: Cytochrome P450 2D6 (Homo sapiens) (UniProt P10635); test: qHTS Assay for Inhibitors and Substrates of Cytochrome P450 2D6 (AID 891; active means well fitted curve in the direction sought with a large enough effect; an effect the other way counts as inactive or inconclusive; further: potency means the concentration at half of the fitted maximal effect; nearly all actives have a fitted effect of over 60% in size); settings: recombinant CYP2D6, luciferin-ME EGE luminescence; series mostly up to 57.1 µM
In short: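 Luminescent read-out of luciferin formed by 5 nM human CYP2D6 demethylating 30 uM Luciferin-ME EGE (Km level) over 60 min at room temperature after NADPH regeneration addition. Data normalized to full inhibition by 1.43 uM quinidine.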

[15] = qHTS Assay for Identification of Small Molecule Agonists for Hypoxia Response Element Signaling Pathway (AID 914; active means well fitted activation curve with a large enough effect in the signal ratio, with a control signal flat, not every such curve was filed as active; the % refers to the signal ratio; further: % of control where 0% means no effect); settings: ME-180 (cervical carcinoma) HRE-bla reporter, beta-lactamase ratio, CoCl2, 17 h; activation: stronger effect = higher value
In short: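 A beta-lactamase reporter under hypoxia response element control in ME-180 cells served as the system. Compound titrations plus EC50 CoCl2 ran 17 h at 37 degrees Celsius; AC50 values were fitted from %Activity.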

[16] = target: Cytochrome P450 2C19 (Homo sapiens) (UniProt P33261); test: qHTS Assay for Inhibitors and Substrates of Cytochrome P450 2C19 (AID 899; active means well fitted curve in the direction sought with a large enough effect; an effect the other way counts as inactive or inconclusive; further: potency means the concentration at half of the fitted maximal effect; nearly all actives have a fitted effect of over 60% in size); settings: recombinant CYP2C19, luciferin-H EGE luminescence; series mostly up to 57.1 µM
In short: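 5 nM human CYP2C19 with 10uM Luciferin-H EGE (at KM) in 50mM KPO4, compound preincubated 10 min at 37C, then NADPH regeneration for 60 min at 37C. Luciferin read by luminescence after detection reagent; normalized to 57uM ketoconazole as full inhibition.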

[17] = measured here: cell count channel max response
[18] = measured here: lipid channel max response

Sequence of Cytochrome P450 1A2 (Homo sapiens) (P05177 whole entry, looked up): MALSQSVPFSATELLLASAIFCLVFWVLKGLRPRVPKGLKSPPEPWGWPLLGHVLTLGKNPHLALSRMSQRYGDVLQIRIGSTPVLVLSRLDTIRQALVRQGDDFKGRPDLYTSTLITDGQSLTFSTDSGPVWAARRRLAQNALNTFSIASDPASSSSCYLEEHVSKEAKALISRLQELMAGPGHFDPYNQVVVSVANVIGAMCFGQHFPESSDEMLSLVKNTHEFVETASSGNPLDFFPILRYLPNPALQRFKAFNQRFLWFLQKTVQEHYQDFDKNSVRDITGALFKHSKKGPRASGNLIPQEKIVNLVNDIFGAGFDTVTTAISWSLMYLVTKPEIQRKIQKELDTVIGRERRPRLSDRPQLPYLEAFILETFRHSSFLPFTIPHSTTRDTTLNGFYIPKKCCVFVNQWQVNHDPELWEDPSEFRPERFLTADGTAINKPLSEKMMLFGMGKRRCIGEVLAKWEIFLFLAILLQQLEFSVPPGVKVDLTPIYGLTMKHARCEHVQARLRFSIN
Sequence of Glucocorticoid receptor (Homo sapiens) (P04150 whole entry, looked up, the tested form may be a part): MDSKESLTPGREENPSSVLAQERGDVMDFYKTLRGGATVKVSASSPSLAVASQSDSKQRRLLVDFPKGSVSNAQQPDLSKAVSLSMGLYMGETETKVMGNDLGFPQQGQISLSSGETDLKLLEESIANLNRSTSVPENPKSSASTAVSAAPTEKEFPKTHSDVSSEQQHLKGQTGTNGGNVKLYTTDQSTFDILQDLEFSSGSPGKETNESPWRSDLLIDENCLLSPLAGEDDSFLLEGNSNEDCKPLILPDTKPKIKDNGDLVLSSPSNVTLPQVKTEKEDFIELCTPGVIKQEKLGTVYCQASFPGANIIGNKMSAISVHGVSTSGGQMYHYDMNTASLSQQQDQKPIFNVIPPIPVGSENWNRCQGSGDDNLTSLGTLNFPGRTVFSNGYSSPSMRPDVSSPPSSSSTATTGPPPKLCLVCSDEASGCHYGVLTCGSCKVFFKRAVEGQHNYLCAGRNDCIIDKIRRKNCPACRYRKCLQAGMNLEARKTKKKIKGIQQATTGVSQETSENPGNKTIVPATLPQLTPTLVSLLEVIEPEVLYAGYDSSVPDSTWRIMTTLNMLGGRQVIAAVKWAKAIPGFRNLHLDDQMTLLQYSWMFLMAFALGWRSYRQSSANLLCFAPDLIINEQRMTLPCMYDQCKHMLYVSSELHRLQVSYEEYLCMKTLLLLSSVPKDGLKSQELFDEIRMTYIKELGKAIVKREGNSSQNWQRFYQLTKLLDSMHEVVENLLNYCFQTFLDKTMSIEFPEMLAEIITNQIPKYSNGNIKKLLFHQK
Sequence of Lysosomal acid glucosylceramidase (Homo sapiens) (P04062 whole entry, looked up): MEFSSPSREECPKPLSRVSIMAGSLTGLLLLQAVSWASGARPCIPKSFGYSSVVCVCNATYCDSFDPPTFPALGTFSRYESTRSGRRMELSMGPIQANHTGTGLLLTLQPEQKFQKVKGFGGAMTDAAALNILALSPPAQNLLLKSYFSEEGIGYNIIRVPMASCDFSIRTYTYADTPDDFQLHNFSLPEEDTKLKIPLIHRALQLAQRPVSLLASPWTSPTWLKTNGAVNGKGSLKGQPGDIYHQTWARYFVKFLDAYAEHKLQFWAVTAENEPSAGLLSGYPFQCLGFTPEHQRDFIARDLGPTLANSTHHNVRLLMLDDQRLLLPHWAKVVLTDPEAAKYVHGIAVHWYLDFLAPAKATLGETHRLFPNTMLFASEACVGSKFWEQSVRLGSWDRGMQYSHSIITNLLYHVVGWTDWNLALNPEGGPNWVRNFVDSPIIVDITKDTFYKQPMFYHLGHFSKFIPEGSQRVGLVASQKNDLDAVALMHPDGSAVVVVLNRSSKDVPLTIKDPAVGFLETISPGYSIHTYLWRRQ
Sequence of 3',5'-cyclic-AMP phosphodiesterase 4B (Homo sapiens) (Q07343 whole entry, looked up): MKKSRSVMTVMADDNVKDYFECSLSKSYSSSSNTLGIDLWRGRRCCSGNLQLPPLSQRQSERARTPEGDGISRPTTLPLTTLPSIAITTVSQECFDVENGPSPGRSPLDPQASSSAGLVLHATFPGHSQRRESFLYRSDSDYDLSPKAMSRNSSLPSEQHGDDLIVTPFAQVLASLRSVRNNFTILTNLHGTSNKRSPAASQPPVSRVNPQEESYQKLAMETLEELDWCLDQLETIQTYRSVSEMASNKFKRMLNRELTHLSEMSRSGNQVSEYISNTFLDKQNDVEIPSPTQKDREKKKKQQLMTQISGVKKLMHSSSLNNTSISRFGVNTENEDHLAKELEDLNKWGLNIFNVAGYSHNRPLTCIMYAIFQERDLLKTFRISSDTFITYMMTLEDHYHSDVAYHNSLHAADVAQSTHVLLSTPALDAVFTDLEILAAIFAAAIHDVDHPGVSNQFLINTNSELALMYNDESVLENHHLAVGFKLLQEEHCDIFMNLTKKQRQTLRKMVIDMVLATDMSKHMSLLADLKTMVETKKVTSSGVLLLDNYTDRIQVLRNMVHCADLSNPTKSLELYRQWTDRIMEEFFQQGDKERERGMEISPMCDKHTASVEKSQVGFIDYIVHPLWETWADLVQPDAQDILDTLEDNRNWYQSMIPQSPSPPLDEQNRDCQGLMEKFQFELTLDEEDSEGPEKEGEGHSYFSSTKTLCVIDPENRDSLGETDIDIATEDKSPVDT
Sequence of Cytochrome P450 3A4 (Homo sapiens) (P08684 whole entry, looked up): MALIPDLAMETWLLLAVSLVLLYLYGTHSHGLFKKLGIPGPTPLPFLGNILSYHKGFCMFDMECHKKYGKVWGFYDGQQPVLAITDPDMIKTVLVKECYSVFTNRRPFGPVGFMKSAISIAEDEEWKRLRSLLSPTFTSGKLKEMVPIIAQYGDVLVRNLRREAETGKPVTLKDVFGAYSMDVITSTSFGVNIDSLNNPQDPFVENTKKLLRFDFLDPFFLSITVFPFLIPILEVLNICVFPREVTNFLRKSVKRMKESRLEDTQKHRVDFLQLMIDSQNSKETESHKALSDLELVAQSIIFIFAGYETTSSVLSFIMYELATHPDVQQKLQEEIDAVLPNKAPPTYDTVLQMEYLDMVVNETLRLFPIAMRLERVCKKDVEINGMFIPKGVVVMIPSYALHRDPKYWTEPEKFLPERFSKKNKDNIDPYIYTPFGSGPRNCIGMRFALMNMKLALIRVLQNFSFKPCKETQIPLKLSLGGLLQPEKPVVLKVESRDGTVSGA
Sequence of Cytochrome P450 2D6 (Homo sapiens) (P10635 whole entry, looked up): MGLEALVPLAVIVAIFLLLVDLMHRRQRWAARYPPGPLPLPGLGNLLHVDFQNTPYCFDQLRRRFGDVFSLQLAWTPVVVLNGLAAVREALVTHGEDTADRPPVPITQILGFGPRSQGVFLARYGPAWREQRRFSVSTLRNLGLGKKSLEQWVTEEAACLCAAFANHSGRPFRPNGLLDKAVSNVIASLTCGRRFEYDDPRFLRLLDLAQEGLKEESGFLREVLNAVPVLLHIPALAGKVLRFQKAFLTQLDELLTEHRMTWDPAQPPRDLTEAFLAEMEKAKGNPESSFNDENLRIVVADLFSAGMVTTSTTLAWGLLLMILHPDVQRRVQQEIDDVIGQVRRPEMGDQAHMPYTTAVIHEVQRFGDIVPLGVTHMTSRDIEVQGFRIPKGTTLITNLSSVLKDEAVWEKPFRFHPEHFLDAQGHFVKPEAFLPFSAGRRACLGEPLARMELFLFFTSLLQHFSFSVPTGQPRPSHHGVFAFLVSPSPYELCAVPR
Sequence of Cytochrome P450 2C19 (Homo sapiens) (P33261 whole entry, looked up): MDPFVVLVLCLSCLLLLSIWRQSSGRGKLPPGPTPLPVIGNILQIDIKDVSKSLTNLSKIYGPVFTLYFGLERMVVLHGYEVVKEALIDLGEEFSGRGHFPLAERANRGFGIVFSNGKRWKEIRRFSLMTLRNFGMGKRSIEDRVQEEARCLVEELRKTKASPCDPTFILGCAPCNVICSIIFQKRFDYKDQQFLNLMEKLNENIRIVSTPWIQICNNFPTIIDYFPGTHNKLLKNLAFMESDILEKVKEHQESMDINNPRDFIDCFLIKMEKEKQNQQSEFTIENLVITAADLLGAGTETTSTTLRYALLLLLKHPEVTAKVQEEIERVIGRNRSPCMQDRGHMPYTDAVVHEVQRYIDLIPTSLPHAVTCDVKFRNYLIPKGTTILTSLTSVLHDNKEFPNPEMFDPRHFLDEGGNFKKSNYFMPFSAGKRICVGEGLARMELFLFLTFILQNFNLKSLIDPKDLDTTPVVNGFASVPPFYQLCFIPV
Sequence of Cytochrome P450 2C9 (Homo sapiens) (P11712 whole entry, looked up): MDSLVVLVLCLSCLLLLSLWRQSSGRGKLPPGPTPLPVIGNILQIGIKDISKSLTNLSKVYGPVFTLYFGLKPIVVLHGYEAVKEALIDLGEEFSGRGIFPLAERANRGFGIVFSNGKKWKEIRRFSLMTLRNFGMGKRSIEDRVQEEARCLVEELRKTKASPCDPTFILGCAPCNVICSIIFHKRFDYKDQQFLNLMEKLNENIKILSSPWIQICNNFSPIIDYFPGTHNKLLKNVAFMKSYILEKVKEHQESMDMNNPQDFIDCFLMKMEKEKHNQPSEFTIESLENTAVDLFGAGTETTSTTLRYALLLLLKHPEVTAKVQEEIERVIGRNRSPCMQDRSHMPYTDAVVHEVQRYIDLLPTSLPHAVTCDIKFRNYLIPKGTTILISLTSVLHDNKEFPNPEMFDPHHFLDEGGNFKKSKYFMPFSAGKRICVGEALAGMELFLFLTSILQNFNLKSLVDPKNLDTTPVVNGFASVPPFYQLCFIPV

Row | Compound | Potency [1] | activity change, negative = inhibition [2] | Potency [3] | activity change, negative = inhibition [4] | activity, negative = inhibition [5] | Potency [6] | outcome [7] | Potency [8] | Potency [9] | Potency [10] | Potency [11] | activity change, negative = inhibition [12] | max response [12, 17] | max response [12, 18] | Potency [13] | Potency [14] | activation [15] | Potency [16]
1 | O=S(=O)(c1ccccc1)N1CCC2(CCN(C(c3ccccc3)c3ccccc3)CC2)CC1 | > 11.4 µM (inactive) | -13.4% (inactive) | inactive | -19.9% (inactive) | -5.59% (inactive) | > 46 µM (inactive) | inactive | inactive | 0.501 µM (active) | inactive | 12.6 µM (active) | 6.93% (inactive) | 11.2% | 22.7% | inactive |  |  | 
2 | O=C(c1cccc(F)c1)N1CCC2(CC1)CCN(c1ccccc1)CC2 | > 11.4 µM (inactive) | -0.371% (inactive) | 15.8 µM (active) | -2.46% (inactive) | -10.8% (inactive) | > 46 µM (inactive) | inactive | inactive |  | inactive | 7.94 µM (active) | 3.88% (inactive) | -3.82% | 4.22% | inactive |  |  | 
3 | O=C(c1ccncc1)N1CCC2(CC1)CN(C(c1ccccc1)c1ccccc1)C2 | > 11.4 µM (inactive) | 4.62% (inactive) | 15.8 µM (active) | 16.7% (inactive) | -10.1% (inactive) | > 46 µM (inactive) | inactive | inactive |  | inactive | 3.98 µM (active) | 4.23% (inactive) | -4.87% | 3.6% | inactive | 0.0251 µM (active) |  | 
4 | O=C(c1ccco1)N1CCC2(CC1)CN(c1ccccc1)C2 | > 11.4 µM (inactive) | -1.6% (inactive) | inactive | 28.4% (inactive) | -9.25% (inactive) | > 46 µM (inactive) | inactive | inactive |  | inactive | 15.8 µM (active) | 6.46% (inactive) | 15.8% | 25.8% | inactive |  | -3.45% (inactive) | 
5 | O=C(c1cnccn1)N1CCC2(CCCN(c3ccccc3)C2)CC1 | > 11.4 µM (inactive) | 13.8% (inactive) | inactive | 5.12% (inactive) | -11.6% (inactive) | > 46 µM (inactive) | inactive | inactive |  | 1.58 µM (active) | inactive | 4.73% (inactive) | 21.1% | 29.2% | inactive |  |  | 0.501 µM (active)
6 | CC(C)NC(=O)N1CCCC2(CCN(S(=O)(=O)c3ccccc3)CC2)C1 | > 11.4 µM (inactive) | -4.26% (inactive) | inactive | -5.06% (inactive) | -5.18% (inactive) | > 46 µM (inactive) | inactive | inactive |  | 7.94 µM (active) | inactive | 4.51% (inactive) | 20% | 26.7% | inactive | 0.316 µM (active) |  | 
